Measurements from PubChem BioAssay AID1159580 (chemical genetic matrix, 2015).
Values joined by “and” are separate entries in the source; they are usually repeats but may differ in a detail not shown here. Equal values may be shown once. Hit rate of the full screen: of about 5,500 compounds, about 2,000 (36%) were called active. Not shown: some 18% with an inconclusive outcome. Cut-off read from the data, not from the text of the source: active = normalized growth mostly below about 0.91 (no sharp cut-off); inconclusive = no clear call, values can overlap the other calls; inactive = mostly above about 0.92. This is one part of the list.

Experiment: chemical genetic growth profiling, strain panel (AID 1159580);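 note: tested at 20 µM; growth read once vehicle control cultures reached saturation at 30 °C; 1 = growth at the plate median or of vehicle wells; lower values mean less growth of the strain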
Settings: S. cerevisiae deletion strains, growth OD

Measured: normalized growth

COc1ccc(C(=O)N2CCCC2=O)cc1
inactive: locus YAL013W, strain DEP1, active compounds read low 0.971 | locus YAL021C, strain ccr4, active compounds read low 0.981 | locus YAL026C, strain drs2, active compounds read low 0.976 | locus YAL030W, strain snc1, active compounds read low 0.956 | locus YAL040C, strain CLN3, active compounds read low 1.01 | locus YBL061C, strain skt5, active compounds read low 0.962 | locus YBR009C, strain hhf1, active compounds read low 0.969 | locus YBR021W, strain FUR4, active compounds read low 1.05 | locus YBR023C, strain chs3, active compounds read low 0.967 | locus YBR171W, strain sec66, active compounds read low 0.96 | locus YBR229C, strain ROT2, active compounds read low 0.953 | locus YBR231C, strain swc5, active compounds read low 0.967 | locus YBR279W, strain paf1, active compounds read low 0.987 | locus YCL011C, strain gbp2, active compounds read low 0.946 | locus YCL016C, strain dcc1, active compounds read low 0.976 | locus YCL029C, strain bik1, active compounds read low 0.983 | locus YCL061C, strain MRC1, active compounds read low 0.974 | locus YCL069W, strain vba3, active compounds read low 0.985 | locus YCR088W, strain abp1, active compounds read low 0.981 | locus YDL005C, strain med2, active compounds read low 0.974 | locus YDL035C, strain GPR1, active compounds read low 0.984 | locus YDL040C, strain nat1, active compounds read low 0.984 | locus YDL074C, strain BRE1, active compounds read low 0.961 | locus YDL101C, strain DUN1, active compounds read low 0.952 | locus YDL134C, strain PPH21, active compounds read low 0.993 | locus YDL185W, strain tfp1, active compounds read low 0.964 | locus YDL192W, strain arf1, active compounds read low 0.983 | locus YDR001C, strain nth1, active compounds read low 0.97 | locus YDR069C, strain doa4, active compounds read low 0.968 | locus YDR101C, strain arx1, active compounds read low 0.989 | locus YDR137W, strain rgp1, active compounds read low 0.967 | locus YDR150W, strain NUM1, active compounds read low 0.968 | locus YDR159W, strain sac3, active compounds read low 0.968 | locus YDR162C, strain NBP2, active compounds read low 0.968 | locus YDR195W, strain ref2 1 | locus YDR297W, strain sur2, active compounds read low 0.967 | locus YDR318W, strain mcm21, active compounds read low 0.996 | locus YDR334W, strain swr1, active compounds read low 0.939 | locus YDR335W, strain msn5, active compounds read low 0.975 | locus YDR388W, active compounds read low 0.999 | locus YDR392W, strain spt3, active compounds read low 0.929 | locus YDR502C, strain sam2, active compounds read low 0.995 | locus YEL003W, strain gim4, active compounds read low 0.981 | locus YEL037C, strain rad23, active compounds read low 0.979 | locus YEL061C, strain CIN8 (second series), active compounds read low 0.971 | locus YEL061C, strain CIN8, active compounds read low 0.983 | locus YER002W, strain NOP16, active compounds read low 1 | locus YER015W, strain faa2, active compounds read low 0.979 | locus YER016W, strain bim1, active compounds read low 0.984 | locus YER110C, active compounds read low 0.985 | locus YER111C, strain swi4, active compounds read low 0.978 | locus YER155C, strain BEM2 (second series), active compounds read low 0.974 | locus YER155C, strain BEM2, active compounds read low 0.995 | locus YER167W, strain BCK2, active compounds read low 0.983 | locus YFR010W, strain ubp6, active compounds read low 0.962 | locus YGL078C, strain dbp3, active compounds read low 0.985 | locus YGL086W, strain mad1, active compounds read low 0.987 | locus YGL167C, strain pmr1, active compounds read low 0.96 | locus YGL173C, strain kem1, active compounds read low 0.961 | locus YGL227W, strain vid30, active compounds read low 0.971 | locus YGL240W, strain doc1, active compounds read low 0.992 | locus YGL248W, strain PDE1, active compounds read low 0.977 | locus YGL253W, strain hxk2, active compounds read low 0.976 | locus YGR078C, strain PAC10, active compounds read low 0.973 and 1 | locus YGR135W, strain pre9, active compounds read low 0.981 | locus YGR229C, strain SMI1, active compounds read low 0.994 and 1.02 | locus YGR252W, strain gcn5, active compounds read low 1.05 | locus YHR013C, strain ard1, active compounds read low 0.962 | locus YHR027C, strain rpn1, active compounds read low 0.956 | locus YHR030C, strain SLT2, active compounds read low 0.992 | locus YHR079C, strain IRE1 (second series), active compounds read low 0.991 | locus YHR094C, strain hxt1, active compounds read low 0.991 | locus YHR129C, strain ARP1, active compounds read low 0.992 | locus YHR142W, strain chs7, active compounds read low 0.91 | locus YHR200W, strain rpn10, active compounds read low 0.989 | locus YIL066C, strain RNR3, active compounds read low 0.986 | locus YIL073C, strain SPO22, active compounds read low 1.01 | locus YIL125W, strain kgd1, active compounds read low 0.992 | locus YIR030C, strain dcg1, active compounds read low 0.981 | locus YJL092W, strain hpr5, active compounds read low 0.975 | locus YJL095W, strain BCK1 (second series), active compounds read low 0.973 | locus YJL095W, strain BCK1, active compounds read low 1 | locus YJL115W, strain asf1, active compounds read low 0.957 | locus YJL129C, strain trk1, active compounds read low 1.01 | locus YJL134W, strain LCB3, active compounds read low 0.977 | locus YJL154C, strain vps35, active compounds read low 0.975 | locus YJL164C, strain tpk1, active compounds read low 0.985 | locus YJL166W, strain qcr8, active compounds read low 0.945 | locus YJL168C, strain set2, active compounds read low 0.992 | locus YJL187C, strain SWE1 (second series), active compounds read low 0.98 | locus YJL187C, strain SWE1, active compounds read low 0.975 | locus YJR043C, strain POL32, active compounds read low 1
